# Experimental data as given in PubChem BioAssay (EPA / NIEHS).
# Records with an inconclusive call do not appear. Some compounds were tested as several samples or in several runs, with calls that do not always agree. Calls of active or inactive are those of the source. Rule for the calls, unless noted: active = hit-call score of the fitted dose curve at least 0.9, where 1 is the maximum; inactive = score below 0.9.
# Assays:
# [1] = CCTE_Shafer_MEA_acute_cross_correlation_HWHM: CCTE's Neural Acute Assay for Cross Correlation at Half Width at Half Maximum, Shafer Lab (AID 2284026);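 note: percent change per well from pre-dose baseline in spike cross-correlogram half width; hits are a decrease in cross-correlogram half width relative to DMSO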;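 for outcome: spontaneous network firing of rat primary cortical neurons on multiwell microelectrode arrays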
# Method in brief: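 Read-out: half width at half maximum of action-potential cross-correlogram, percent change versus pre-treatment baseline, fitted in loss direction against DMSO. Rat cortical cultures, DIV 13 or 15, dosed 0.03-40 uM, 40-min recordings at 37 C.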
# [2] = CCTE_Shafer_MEA_acute_synchrony_index: CCTE's Neural Acute Assay for Synchrony, Shafer Lab (AID 2284027);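 note: network synchrony index of spontaneous spiking in primary rat cortical neurons on MEAs; fitted for loss of signal so actives lower synchrony relative to DMSO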
# Method in brief: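 Spontaneous firing of mature rat cortical networks is captured extracellularly on microelectrode arrays at 37 C, with wells needing ≥10 active electrodes. Each compound (0.03-40 uM) is judged by the change in synchrony index from baseline over 40 min.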
# [3] = CCTE_Shafer_MEA_dev_firing_rate_mean: CCTE's Neural Network Formation Assay for Mean Firing Rate, Shafer Lab (AID 2284031);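 note: AUC of well mean spike rate recorded on DIV 5 7 9 and 12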;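 for AC50: curve fitted for loss of firing so AC50 reflects decreased mean firing rate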
# Method in brief: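 Developing rat cortical networks on MEA plates undergo 12-day compound exposure. Firing frequency, averaged across active electrodes, is integrated as area under the curve over four recording days, referenced to DMSO.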
# [4] = CCTE_Shafer_MEA_dev_per_burst_spike_percent: CCTE's Neural Network Formation Assay for Percent of Spikes in a Burst, Shafer Lab (AID 2284032);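 for AC50: fitted as a decrease in burst spike percentage below DMSO baseline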
# Method in brief: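 Rat primary cortical neurons on 16-electrode MEA wells, dosed from plating day 0 for 12 days with renewal on DIV 5 and 9; spikes-in-bursts percentage averaged over bursting electrodes, collapsed as AUC across days 5, 7, 9, 12; loss direction versus DMSO.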
# [5] = CCTE_Shafer_MEA_dev_active_electrodes_number: CCTE's Neural Network Formation Assay for Number of Active Electrodes, Shafer Lab (AID 2284040; active = hit-call score of the fitted dose curve at least 0.9, where 1 is the maximum;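 for AC50: potency for loss of active electrodes versus DMSO so lower counts are hits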)
# Method in brief: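 Rat cortical primary cultures, 1.5 x 10^5 cells/well, PEI-coated MEA, laminin drop. Continuous exposure DIV 0–12; full media/compound change DIV 5, 9. Readout: electrodes with mean firing ≥5 spikes/min; AUC across days; loss vs DMSO.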
# [6] = CCTE_Deisenroth_AIME_384WELL_CTox_Active: Cytotoxicity Assessment (CTOX) in CCTE's 384-well Estrogen Receptor Transactivation Assay with AIME metabolic competence (metabolism positive), Deisenroth Lab (AID 2284037; active = hit-call score of the fitted dose curve at least 0.9, where 1 is the maximum;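 note: chemicals first conditioned 2 h by alginate-bound induced rat liver S9 before cells; activity means signal loss indicating cell death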)
# Method in brief: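 Chemicals pre-incubated 2 hours with alginate-immobilised phenobarbital/beta-naphthoflavone-induced male Sprague Dawley rat liver S9, then conditioned medium applied 24 hour to VM7Luc4E2 cells. Viability by fluorogenic protease substrate; 10-point series 0.002 - 200 uM.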
# [7] = CCTE_Deisenroth_AIME_384WELL_CTox_Inactive: Cytotoxicity Assessment (CTOX) in CCTE's 384-well Estrogen Receptor Transactivation Assay without AIME metabolic competence (metabolism negative), Deisenroth Lab (AID 2284039; active = hit-call score of the fitted dose curve at least 0.9, where 1 is the maximum;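 note: cell viability via live-cell protease substrate cleaved to fluorescent probe; cells exposed 24 h to medium preincubated 2 h with alginate-water beads without S9; loss of fluorescence signal means loss of viability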)
# Method in brief: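 VM7Luc4E2 human breast cells received conditioned medium from a 2 h incubation of chemical with alginate-water microspheres (no S9), then were exposed 24 h. Viability was read as protease-substrate cleavage to a fluorescent probe; loss of signal was fitted bidirectionally over 0.002–200 uM.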
# [8] = biological target: Estrogen receptor (Homo sapiens) (UniProt P03372); experiment: CCTE_Deisenroth_AIME_384WELL_LUC_Active: CCTE's 384-well Estrogen Receptor Transactivation Assay with AIME metabolic competence (ERTA luciferase; metabolism positive), Deisenroth Lab (AID 2284030; active = hit-call score of the fitted dose curve at least 0.9, where 1 is the maximum)
# Chain of Estrogen receptor (Homo sapiens) (P03372 whole entry, looked up): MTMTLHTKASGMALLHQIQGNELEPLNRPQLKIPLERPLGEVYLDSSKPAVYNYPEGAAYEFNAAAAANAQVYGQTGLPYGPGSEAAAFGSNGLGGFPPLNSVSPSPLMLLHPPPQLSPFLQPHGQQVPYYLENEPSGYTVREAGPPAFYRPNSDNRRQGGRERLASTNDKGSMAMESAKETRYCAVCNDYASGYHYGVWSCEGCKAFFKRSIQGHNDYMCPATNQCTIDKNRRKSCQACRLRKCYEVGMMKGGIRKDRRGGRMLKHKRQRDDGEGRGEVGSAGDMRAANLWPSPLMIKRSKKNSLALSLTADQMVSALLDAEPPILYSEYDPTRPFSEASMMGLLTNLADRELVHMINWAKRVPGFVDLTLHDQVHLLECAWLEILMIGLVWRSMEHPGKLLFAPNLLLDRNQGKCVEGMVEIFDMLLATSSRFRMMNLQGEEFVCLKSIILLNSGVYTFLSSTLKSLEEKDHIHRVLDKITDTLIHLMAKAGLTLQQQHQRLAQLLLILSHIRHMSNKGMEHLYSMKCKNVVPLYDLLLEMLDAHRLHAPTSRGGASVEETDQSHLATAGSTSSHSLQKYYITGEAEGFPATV
# Method in brief: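 Readout: bioluminescent luciferase induction in VM7Luc4E2 cells 24 hour after receiving medium from a 2 h rat hepatic S9 (induced, alginate microsphere) metabolism step. Concentrations 0.002 - 200 uM; activity scaled to 17beta-estradiol positive control.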
# [9] = biological target: Estrogen receptor (Homo sapiens) (UniProt P03372); experiment: CCTE_Deisenroth_AIME_384WELL_LUC_Inactive: CCTE's 384-well Estrogen Receptor Transactivation Assay without AIME metabolic competence (ERTA luciferase; metabolism negative), Deisenroth Lab (AID 2284038; active = hit-call score of the fitted dose curve at least 0.9, where 1 is the maximum;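 note: hits raise estrogen receptor luciferase signal so potencies reflect agonists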)
# Method in brief: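 Chemicals (10-point series, 0.002 - 200 uM) were incubated 2 hours with alginate-water microsphere lids lacking S9, then the conditioned medium was transferred to VM7Luc4E2 breast cells for 24 hour. Luciferase induction was read by bioluminescence, fitted upward relative to 17beta-estradiol.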
# [10] = biological target: Estrogen receptor (Homo sapiens) (UniProt P03372); experiment: CCTE_Deisenroth_AIME_384WELL_LUC_Shift: CCTE's 384-well Estrogen Receptor Transactivation Assay with AIME metabolic competence data shift (ERTA luciferase; difference in metabolism positive and negative), Deisenroth Lab (AID 2284041);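 note: shift is response with S9 minus without S9 so positive means metabolism raised ER signal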
# Method in brief: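 Chemicals (0.002–200 uM, 10 points) pre-incubated 2 h with alginate-encapsulated induced male Sprague Dawley rat liver S9 or S9-free, then medium applied 24 h to VM7Luc4E2 cells; luciferase. Endpoint is per-concentration difference, S9-positive minus negative.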
compound,measurement,setting,value
O=C(CCCN1CCC(O)(c2ccc(Cl)cc2)CC1)c1ccc(F)cc1,outcome,[1],inactive
same,outcome,[2],inactive
same,AC50,[3],0.39 µM (active)
same,AC50,[4],4.18 µM (active)
same,AC50,[5],2.33 µM (active)
O=C(O)CCC(F)(F)C(F)(F)C(F)(F)C(F)(F)C(F)(F)F,outcome,[3],inactive
same,outcome,[4],inactive
CCC(C)c1ccccc1O (centres undefined),AC50,[1],8.95 µM (active)
same,AC50,[2],7.45 µM (active)
same,outcome,[6],inactive
same,AC50,[7],0.00093 µM (active)
FC(F)=C(F)C(F)(F)C(F)(F)C(F)(F)C(F)F,outcome,[3],inactive
same,outcome,[4],inactive
N=C(N)c1ccc(OCCCCCOc2ccc(C(=N)N)cc2)cc1,AC50,[1],32 µM (active)
same,AC50,[2],26.3 µM (active)
CCCCCCCCCC=CCC1CC(=O)OC1=O (centres undefined),outcome,[8],inactive
same,outcome,[9],inactive
same,outcome,[7],inactive
same,outcome,[10],inactive
O=CC(F)(F)C(F)(F)C(F)(F)C(F)F,outcome,[3],inactive
same,outcome,[4],inactive
same,outcome,[5],inactive
O=C1NS(=O)(=O)c2ccccc21,outcome,[1],inactive
same,outcome,[2],inactive
same,outcome,[3],inactive
same,outcome,[4],inactive
same,outcome,[5],inactive
Oc1ccc(Cc2ccccc2O)cc1,outcome,[1],inactive
same,outcome,[2],inactive
CC(=O)Nc1ccc(O)cc1,outcome,[1],inactive
same,outcome,[2],inactive
same,outcome,[3],inactive
same,outcome,[4],inactive
same,outcome,[6],inactive
same,outcome,[5],inactive
CCCCc1ccc2ccccc2c1S(=O)(=O)O,outcome,[8],inactive
same,outcome,[9],inactive
same,outcome,[7],inactive
same,outcome,[10],inactive
O=C(F)C(F)(F)C(F)(F)C(F)(F)C(=O)F,outcome,[3],inactive
same,outcome,[4],inactive
same,outcome,[5],inactive
OCC(F)(F)C(F)(F)C(F)(F)C(F)(F)C(F)(F)C(F)(F)C(F)(F)C(F)(F)C(F)(F)C(F)(F)C(F)(F)F,outcome,[3],inactive
same,AC50,[4],15 µM (active)
same,outcome,[4],inactive
same,AC50,[5],15 µM (active)
same,outcome,[5],inactive
O=C(C=C(O)C(F)(F)F)C(F)(F)F,outcome,[3],inactive
same,outcome,[4],inactive
